# The source made the active and inactive calls.
# Assays:
# [1] = system: PRMT1 (protein arginine N-methyltransferase 1); assay: small molecules binding arginine methyltransferase PRMT1 – biochemical, small-molecule microarray, 635 nm fluorescence, primary screen (AID 1088); conditions: higher = more signal;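 further: binding of Prmt1 protein to compounds spotted on small-molecule microarray slides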
# [2] = growth effects on S. cerevisiae YJM789 – YJM789 clinical isolate, OD600, 24 h, basal, primary screen (AID 1089); conditions: higher = more signal, called active from +8 up or from −8 down;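 further: growth of clinical yeast isolate S. cerevisiae YJM 789 seeded 1000 cells per well; test concentration not given here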
# [3] = S. pombe growth modifiers, basal conditions – strain 972, OD600, 24 h, no modulator, primary screen (AID 1090);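 further: basal condition with compound alone and no growth modifier present; test concentration not given here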; conditions: S. pombe 972 growth, higher = more signal, called active from +8 up or from −8 down
# [4] = budding yeast growth modifiers under rapamycin – strain BY4716, OD600, 96 h, primary screen (AID 1091); further: test concentration not given here; conditions: S. cerevisiae BY4716 + rapamycin, higher = more signal, called active from +8 up or from −8 down
# [5] = molecular target: Torsin-1A-interacting protein 2 (Homo sapiens) (UniProt Q8NFQ8); assay: small molecules binding lysate-expressed LULL1 – cell lysate, human LULL1 lysate, 635/667 nm fluorescence, primary screen (AID 1092); conditions: small-molecule microarray, hLULL1 lysate binding, 635 nm fluorescence; higher = more signal;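 further: probe is lysate of COS7 cells overexpressing human LULL1; score merges per-feature 667 nm fluorescence with signal-to-noise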
# Torsin-1A-interacting protein 2 (Homo sapiens), sequence (Q8NFQ8 whole entry, looked up): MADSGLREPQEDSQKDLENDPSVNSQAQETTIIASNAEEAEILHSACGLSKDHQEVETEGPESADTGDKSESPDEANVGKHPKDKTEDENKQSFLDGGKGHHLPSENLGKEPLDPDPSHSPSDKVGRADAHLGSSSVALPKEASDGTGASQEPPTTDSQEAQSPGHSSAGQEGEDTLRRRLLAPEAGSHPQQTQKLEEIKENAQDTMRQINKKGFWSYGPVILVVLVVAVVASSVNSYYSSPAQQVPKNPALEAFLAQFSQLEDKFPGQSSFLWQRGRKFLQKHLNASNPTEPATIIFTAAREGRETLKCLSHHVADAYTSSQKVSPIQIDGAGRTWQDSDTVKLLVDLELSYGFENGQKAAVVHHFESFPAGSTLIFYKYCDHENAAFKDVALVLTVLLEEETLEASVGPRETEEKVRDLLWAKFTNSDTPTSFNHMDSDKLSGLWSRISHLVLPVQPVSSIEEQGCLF
# [6] = optical density change of DRC41 E. coli – strain DRC41, OD650, 24 h, E. coli filamentation project, primary screen (AID 1093);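 further: MC1000 strain lacking acrAB efflux and sulA so SOS filamentation is blocked; test concentration not given here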; conditions: E. coli DRC41 growth, higher = more signal, called active from +8 up or from −8 down
# [7] = probe aLefty2 binding to arrayed compounds – biochemical, biotinylated probe, 635/667 nm fluorescence, primary screen (AID 1094); conditions: small-molecule microarray, higher = more signal;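 further: score merges spot fluorescence near 667 nm with spot signal-to-noise ratio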
# [8] = system: Noggin (protein binding on small-molecule microarray); assay: small molecules binding Noggin protein – biochemical, 635/667 nm fluorescence, primary screen (AID 1095); conditions: 635 nm fluorescence, higher = more signal;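 further: score merges 667 nm feature fluorescence with signal to noise over triplicate slides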
# [9] = molecular target: Neurogenic locus notch homolog protein 3 (Homo sapiens) (UniProt Q9UM47); assay: small molecules binding NOTCH3 protein – biochemical, 635/667 nm fluorescence, primary screen (AID 1096); conditions: small-molecule microarray, 635 nm fluorescence, higher = more signal
# Neurogenic locus notch homolog protein 3 (Homo sapiens), sequence (Q9UM47 whole entry, looked up): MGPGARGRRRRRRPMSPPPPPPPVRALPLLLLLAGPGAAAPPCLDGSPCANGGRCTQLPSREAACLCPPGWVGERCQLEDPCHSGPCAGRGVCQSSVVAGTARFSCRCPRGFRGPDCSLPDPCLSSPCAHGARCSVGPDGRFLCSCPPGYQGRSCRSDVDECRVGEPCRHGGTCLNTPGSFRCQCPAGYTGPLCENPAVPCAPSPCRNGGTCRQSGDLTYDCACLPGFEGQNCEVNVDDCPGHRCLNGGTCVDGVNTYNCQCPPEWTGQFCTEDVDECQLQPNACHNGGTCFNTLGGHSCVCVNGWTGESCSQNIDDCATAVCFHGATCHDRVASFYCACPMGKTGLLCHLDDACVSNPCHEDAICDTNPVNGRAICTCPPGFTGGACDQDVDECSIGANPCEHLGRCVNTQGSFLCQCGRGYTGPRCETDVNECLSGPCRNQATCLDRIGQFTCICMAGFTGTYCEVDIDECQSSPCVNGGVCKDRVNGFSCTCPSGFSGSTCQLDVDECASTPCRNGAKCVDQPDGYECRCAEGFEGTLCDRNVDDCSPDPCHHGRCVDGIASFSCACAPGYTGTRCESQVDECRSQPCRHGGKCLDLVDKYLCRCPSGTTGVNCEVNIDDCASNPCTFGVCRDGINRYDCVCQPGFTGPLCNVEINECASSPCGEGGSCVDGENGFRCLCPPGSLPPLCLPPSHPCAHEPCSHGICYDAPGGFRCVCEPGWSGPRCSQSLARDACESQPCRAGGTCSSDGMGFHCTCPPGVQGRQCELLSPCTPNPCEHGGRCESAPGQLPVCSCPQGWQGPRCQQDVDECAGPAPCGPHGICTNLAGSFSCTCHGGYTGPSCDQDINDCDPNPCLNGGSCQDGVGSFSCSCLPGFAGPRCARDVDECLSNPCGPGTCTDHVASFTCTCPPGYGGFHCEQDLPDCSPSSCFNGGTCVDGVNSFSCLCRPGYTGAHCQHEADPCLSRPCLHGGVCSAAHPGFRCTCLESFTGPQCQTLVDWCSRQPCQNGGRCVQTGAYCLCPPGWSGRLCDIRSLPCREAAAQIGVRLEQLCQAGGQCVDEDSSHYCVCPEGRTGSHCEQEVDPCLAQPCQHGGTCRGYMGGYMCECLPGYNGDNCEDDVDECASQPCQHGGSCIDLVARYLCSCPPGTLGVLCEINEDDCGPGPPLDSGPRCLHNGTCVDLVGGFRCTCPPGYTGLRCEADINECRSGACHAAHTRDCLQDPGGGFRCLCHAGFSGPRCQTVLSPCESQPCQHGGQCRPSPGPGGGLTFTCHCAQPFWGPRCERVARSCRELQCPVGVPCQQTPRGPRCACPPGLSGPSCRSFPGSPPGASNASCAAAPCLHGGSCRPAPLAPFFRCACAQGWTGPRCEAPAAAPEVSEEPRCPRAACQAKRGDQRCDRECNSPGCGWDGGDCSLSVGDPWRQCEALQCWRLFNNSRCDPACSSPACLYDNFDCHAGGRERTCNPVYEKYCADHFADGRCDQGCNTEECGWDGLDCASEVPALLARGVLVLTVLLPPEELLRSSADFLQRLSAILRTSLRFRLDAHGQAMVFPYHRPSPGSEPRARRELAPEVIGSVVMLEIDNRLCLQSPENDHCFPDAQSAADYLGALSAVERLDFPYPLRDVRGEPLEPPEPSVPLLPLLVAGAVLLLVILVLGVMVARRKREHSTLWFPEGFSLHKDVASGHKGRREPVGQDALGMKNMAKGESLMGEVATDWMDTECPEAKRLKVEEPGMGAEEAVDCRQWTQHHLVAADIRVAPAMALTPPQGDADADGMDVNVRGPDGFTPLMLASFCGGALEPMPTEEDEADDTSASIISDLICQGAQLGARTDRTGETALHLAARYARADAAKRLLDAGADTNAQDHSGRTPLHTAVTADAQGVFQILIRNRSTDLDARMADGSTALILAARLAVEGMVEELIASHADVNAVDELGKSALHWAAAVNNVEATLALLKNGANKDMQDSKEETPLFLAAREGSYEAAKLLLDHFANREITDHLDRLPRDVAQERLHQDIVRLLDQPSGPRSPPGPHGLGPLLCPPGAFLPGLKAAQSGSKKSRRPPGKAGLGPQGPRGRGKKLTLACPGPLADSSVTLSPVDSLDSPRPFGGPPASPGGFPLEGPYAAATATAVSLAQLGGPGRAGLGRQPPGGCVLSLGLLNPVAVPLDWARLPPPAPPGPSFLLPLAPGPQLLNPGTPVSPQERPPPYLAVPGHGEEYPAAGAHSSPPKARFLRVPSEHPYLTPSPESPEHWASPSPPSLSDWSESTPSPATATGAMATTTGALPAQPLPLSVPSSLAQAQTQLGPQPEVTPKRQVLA
# [10] = probe aEGFR binding to arrayed compounds – biochemical, biotinylated probe, 635/667 nm fluorescence, primary screen (AID 1097); conditions: small-molecule microarray, higher = more signal;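 further: probe is a biotinylated anti-EGFR antibody binding compounds printed on slides; score combines fluorescence near 667 nm and signal to noise of each spot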
# [11] = system: Plasmodium falciparum Sir2 (PF13_0152, Sir2A); assay: Plasmodium falciparum Sir2A binding compounds – biochemical, small-molecule microarray, 635 nm fluorescence, primary screen (AID 1098); conditions: fluorescence 635 nm, higher = more signal;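 further: score merges spot fluorescence intensity with its signal-to-noise ratio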
# [12] = probe aDKK1 binding to arrayed compounds – biochemical, biotinylated probe, 635/667 nm fluorescence, primary screen (AID 1099); conditions: small-molecule microarray, higher = more signal;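 further: score merges 667nm spot fluorescence with signal to noise across triplicate slides; reference of the scale not given here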
# [13] = probe aCHRDL2 binding to arrayed compounds – biochemical, biotinylated probe, 635/667 nm fluorescence, primary screen (AID 1100); conditions: small-molecule microarray, higher = more signal
# [14] = change in splice reporter luminescence, either direction, cell-based, HEK293, spliceosome inhibition project, primary screen (AID 1101); conditions: HEK293 splicing luciferase reporter, 24 h, higher = more signal, called active from +8 up or from −8 down;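 further: HEK293 cells carrying a splicing-competent luciferase reporter gene; test concentration not given here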
# [15] = molecular target: Fibroblast growth factor 10 (Homo sapiens) (UniProt O15520); assay: compounds binding fibroblast growth factor 10 – biochemical, small-molecule microarray, 635 nm fluorescence, primary screen (AID 1102); conditions: FGF10 binding, fluorescence 635 nm, higher = more signal
# Fibroblast growth factor 10 (Homo sapiens), sequence (O15520 whole entry, looked up): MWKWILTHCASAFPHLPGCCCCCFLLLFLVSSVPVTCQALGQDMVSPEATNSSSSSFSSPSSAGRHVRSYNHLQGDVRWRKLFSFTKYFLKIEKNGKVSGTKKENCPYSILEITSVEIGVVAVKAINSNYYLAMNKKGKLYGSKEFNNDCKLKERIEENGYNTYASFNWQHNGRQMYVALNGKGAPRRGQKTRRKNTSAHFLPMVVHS
# [16] = system: glycogen synthase kinase-3 (GSK3A per assay name; protocol says GSK3B); assay: compounds binding glycogen synthase kinase-3 – biochemical, small-molecule microarray, 635 nm fluorescence, GSK3A, primary screen (AID 1103); conditions: fluorescence 635 nm, higher = more signal; further: the record names both GSK3A and GSK3B
# [17] = molecular target: Epidermal growth factor receptor (Homo sapiens) (UniProt P00533); assay: compounds binding epidermal growth factor receptor – biochemical, small-molecule microarray, 635 nm fluorescence, primary screen (AID 1104); conditions: EGFR binding, higher = more signal;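 further: score merges 667 nm emission intensity with spot signal to noise over triplicate slides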
# Epidermal growth factor receptor (Homo sapiens), sequence (P00533 whole entry, looked up): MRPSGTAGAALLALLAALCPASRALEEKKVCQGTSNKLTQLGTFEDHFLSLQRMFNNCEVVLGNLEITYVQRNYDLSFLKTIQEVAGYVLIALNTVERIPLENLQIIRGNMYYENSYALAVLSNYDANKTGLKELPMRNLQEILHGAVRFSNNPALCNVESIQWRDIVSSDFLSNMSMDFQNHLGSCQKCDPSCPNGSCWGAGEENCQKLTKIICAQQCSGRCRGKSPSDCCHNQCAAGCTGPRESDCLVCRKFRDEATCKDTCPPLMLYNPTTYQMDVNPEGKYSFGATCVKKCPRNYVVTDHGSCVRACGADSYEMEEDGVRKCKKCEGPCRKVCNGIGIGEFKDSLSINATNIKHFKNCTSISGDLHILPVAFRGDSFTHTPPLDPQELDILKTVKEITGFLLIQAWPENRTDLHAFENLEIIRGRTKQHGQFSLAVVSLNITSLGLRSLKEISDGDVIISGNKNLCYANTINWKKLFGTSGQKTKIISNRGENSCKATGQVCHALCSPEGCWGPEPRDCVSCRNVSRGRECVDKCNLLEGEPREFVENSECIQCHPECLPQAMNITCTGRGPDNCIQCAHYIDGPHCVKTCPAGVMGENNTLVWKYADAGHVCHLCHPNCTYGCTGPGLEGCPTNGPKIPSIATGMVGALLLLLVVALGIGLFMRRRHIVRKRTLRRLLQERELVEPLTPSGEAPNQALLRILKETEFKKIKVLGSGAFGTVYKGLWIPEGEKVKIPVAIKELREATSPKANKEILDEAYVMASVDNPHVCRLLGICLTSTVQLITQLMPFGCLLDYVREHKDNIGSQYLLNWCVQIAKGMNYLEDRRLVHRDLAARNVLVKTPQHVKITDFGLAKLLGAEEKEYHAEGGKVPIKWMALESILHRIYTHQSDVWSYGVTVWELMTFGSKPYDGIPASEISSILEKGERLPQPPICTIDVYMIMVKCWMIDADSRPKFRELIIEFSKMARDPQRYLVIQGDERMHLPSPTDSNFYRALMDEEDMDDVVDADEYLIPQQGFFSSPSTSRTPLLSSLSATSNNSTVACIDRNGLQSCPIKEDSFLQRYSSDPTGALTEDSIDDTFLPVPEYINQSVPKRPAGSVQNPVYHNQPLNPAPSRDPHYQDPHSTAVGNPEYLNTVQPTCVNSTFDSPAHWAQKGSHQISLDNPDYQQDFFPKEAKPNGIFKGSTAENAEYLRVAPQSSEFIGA
# [18] = molecular target: Follistatin-related protein 3 (Homo sapiens) (UniProt O95633); assay: compounds binding follistatin-related protein 3 – biochemical, small-molecule microarray, 635 nm fluorescence, primary screen (AID 1105); conditions: FSTL3 binding, higher = more signal;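 further: score merges emission near 667 nm and signal to noise per printed spot across three slides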
# Follistatin-related protein 3 (Homo sapiens), sequence (O95633 whole entry, looked up): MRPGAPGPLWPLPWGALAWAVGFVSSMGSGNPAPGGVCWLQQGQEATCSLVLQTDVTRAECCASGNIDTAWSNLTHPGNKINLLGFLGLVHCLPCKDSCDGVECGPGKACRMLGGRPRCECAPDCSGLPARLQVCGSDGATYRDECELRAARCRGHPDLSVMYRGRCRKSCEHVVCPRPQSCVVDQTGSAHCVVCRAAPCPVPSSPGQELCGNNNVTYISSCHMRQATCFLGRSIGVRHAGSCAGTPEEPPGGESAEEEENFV
# [19] = molecular target: Dickkopf-related protein 1 (Homo sapiens) (UniProt O94907); assay: small molecules binding DKK1 protein – biochemical, small-molecule microarray, 635 nm fluorescence scan, primary screen (AID 1106); conditions: higher = more signal;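 further: score merges emission near 667 nm with signal to noise over three replicate slides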
# Dickkopf-related protein 1 (Homo sapiens), sequence (O94907 whole entry, looked up): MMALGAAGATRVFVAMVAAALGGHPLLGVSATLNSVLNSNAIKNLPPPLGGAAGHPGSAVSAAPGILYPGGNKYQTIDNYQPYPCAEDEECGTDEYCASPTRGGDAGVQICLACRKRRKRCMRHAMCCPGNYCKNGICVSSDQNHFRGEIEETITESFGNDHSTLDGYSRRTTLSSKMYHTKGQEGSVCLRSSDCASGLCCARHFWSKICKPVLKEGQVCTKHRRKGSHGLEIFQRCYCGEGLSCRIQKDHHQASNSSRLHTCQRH
# [20] = system: Inhibin beta A chain (activin A); assay: small molecules binding activin A – biochemical, small-molecule microarray, 635 nm fluorescence scan, primary screen (AID 1107); conditions: INHBA, higher = more signal;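 further: mouse activin A protein probed at 4.33 µg/mL on printed slides; score merges bound-protein fluorescence near 667 nm with spot signal-to-noise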
Structure (SMILES),composite z-score [1],z-score [2],z-score [3],z-score [4],composite z-score [5],z-score [6],composite z-score [7],composite z-score [8],composite z-score [9],composite z-score [10],composite z-score [11],composite z-score [12],composite z-score [13],z-score [14],composite z-score [15],composite z-score [16],composite z-score [17],composite z-score [18],composite z-score [19],composite z-score [20]
COCC(=C=CC[C@H](O)c1ccc(OCCO)cc1)CCO,1.18,0.028 (inactive),-0.406 (inactive),-0.274 (inactive),2.42,0.399 (inactive),0.106,1.21,0.227,0.0882,1.09,0.0019,0.273,-0.51 (inactive),0.4,0.42,-0.211,0.593,0.0604,1.43
C=CCC(OC(C)=O)[C@@H]1[C@@H](N(Cc2ccc(-c3ccccc3)cc2)C(=O)c2ccc(-c3ccccc3)cc2)c2cc(OCCCO)ccc2N1C(=O)c1ccc2ccccc2c1 (stereo not given in full),0.636,-0.737 (inactive),0.109 (inactive),-0.38 (inactive),1.17,-0.728 (inactive),0.0008,0.479,0.306,-0.0531,-0.519,-0.302,0.306,-1.22 (inactive),-0.015,-0.0147,-0.175,0.453,0.0004,0.82
CCOC(=O)C[C@H]1[C@H](OC(=O)c2ccc(C(=O)c3ccccc3)cc2)[C@@H](NC(=O)CC(C)C)c2cc(OCCCO)ccc2N1C(=O)c1ccccc1,1.34,-0.327 (inactive),-0.333 (inactive),0.276 (inactive),2.03,-0.747 (inactive),0.0769,0.937,0.961,0.0807,0.449,-0.0013,-0.345,-0.958 (inactive),0.515,0.972,0.141,1.17,0.95,0.158
C=CC[C@@H](OC(=O)Nc1ccc(SC)cc1)c1ccc(O)c(F)c1,0.803,-21.2 (active),-19.9 (active),-0.545 (inactive),0.724,1.81 (inactive),0.0276,0.713,-0.0238,-0.105,0.522,0.0488,0.404,-1.79 (inactive),0.214,-0.0142,-0.361,0.155,0.183,0.77
CCCCC[C@H]1OC[C@@]23C=C(Br)[C@@H](CC12)[C@@]1(CO1)C3=O (stereo not given in full),0.915,-1.01 (inactive),-6.44 (inactive),-0.76 (inactive),0.24,-0.971 (inactive),-0.231,0.483,0.0322,-0.122,-0.501,-0.323,-0.515,0.424 (inactive),0.106,-0.0067,0.0985,-0.0915,0.103,0.0936
CCCC[C@@H]1C[C@H]1[C@@H](NC(=O)c1cccs1)c1ccccc1C(F)(F)F,0.72,0.0064 (inactive),-1.94 (inactive),1.08 (inactive),3.12,-0.0873 (inactive),0.0864,-0.597,0.168,0.0695,0.67,0.445,0.49,-0.701 (inactive),-0.0251,1.23,-0.531,-0.697,-0.291,0.978
COC(=O)[C@@]1(Cc2ccc(F)cc2)[C@H]2c3cc(C(=O)N4CCCC4)n(CCc4c[nH]c5ccccc45)c3C[C@H]2CN1C(=O)c1ccccc1,1.38,0.519 (inactive),1.68 (inactive),7.25 (inactive),3.42,-1.3 (inactive),0.323,0.462,1.01,0.0688,0.539,0.948,1.03,-0.593 (inactive),0.894,1.32,0.549,1.21,0.113,0.834
CCCNC(=O)[C@@H]1c2ccccc2C(=O)N(Cc2ccc(OC(F)(F)F)cc2)[C@H]1c1ccc(CO)cc1,0.428,0.645 (inactive),0.0302 (inactive),-0.174 (inactive),2.12,0.937 (inactive),0.0286,-0.0211,0.0529,-0.0316,1.3,0.53,0.653,0.0883 (inactive),0.402,0.284,-0.0259,0.0777,0.0637,0.0914
C=CCC(OC(C)=O)[C@@H]1[C@@H](N(Cc2cc3ccccc3o2)C(=O)Cc2ccc(F)cc2)c2cc(OCCCO)ccc2N1C(=O)Cc1ccc2ccccc2c1 (stereo not given in full),-0.241,-0.689 (inactive),-0.761 (inactive),-0.36 (inactive),0.426,-1.16 (inactive),-0.0736,0.129,-0.413,-0.185,-0.255,-0.203,0.426,-0.123 (inactive),-0.108,-0.657,-0.805,-0.656,-0.607,0.779
C=C(C(=O)CC[C@H](OC(=O)c1ccccc1-c1ccccc1C(=O)O)c1cccc(OCCO)c1)C(C)C,0.0697,0.521 (inactive),-0.561 (inactive),-0.518 (inactive),-0.138,-0.164 (inactive),-0.191,0.437,0.324,-0.18,0.627,0.414,-0.265,-0.369 (inactive),0.353,-0.418,-0.803,0.0151,0.0159,0.495

# Source: PubChem BioAssay
